Experimental data taken from PubChem BioAssay.
Records with an inconclusive call do not appear. Active and inactive are the calls of the source.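 Rule for the calls: active = viability at or below 27.92% in each of two runs, the all-compound median minus 4 SD; inconclusive = no clear call, values can overlap the other calls; inactive = the rest.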

Experiment: viability of PTEN-null HCT116 cells – cell-based, HCT116 clonal line, CellTiter-Glo, pilot screen (AID 824);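 note: 0% = 20 µM Hyamine control and 100% = vehicle cell control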
Settings: HCT116 PTEN-deleted viability, 60 h, at 10 µM, active compounds read low

SMILES	viability
O=C(CCCN1C(=O)c2ccccc2C1=O)Nc1ccccc1C(=O)N1CCOCC1	103% (inactive)
COc1cccc(C2CC(=O)N3CN(c4ccccc4F)CSC3=C2C#N)c1 (configuration not stated)	94.3% (inactive)
C=CCNc1oc(Cc2cccc3ccccc23)nc1C#N	88% (inactive)
O=C(c1ccccc1)c1ccc2nc(N3CCCCC3)c3nncn3c2c1	56.4% (inactive)
O=C(CSCC(=O)NC1CC1)Nc1ccccc1	98.7% (inactive)
Cc1ccc(N(C(=O)c2cccs2)C2C=CS(=O)(=O)C2)cc1 (configuration not stated)	94% (inactive)
COc1ccc(NC(=O)N(Cc2ccc(C)cc2)Cc2ccccn2)c(OC)c1	96% (inactive)
CC(=O)C(C)Oc1ccc2c3c(c(=O)oc2c1)CCCC3 (configuration not stated)	91.1% (inactive)
CC(=O)c1c(C)oc(C)c1CSCc1ccc(C(=O)O)o1	97.9% (inactive)
CCn1c(CNC(=O)C(C)(C)C)nc2ccccc21	101% (inactive)
Cc1cc(C)n(-c2nnc(C)n2/N=C/c2cc(Br)ccc2OCc2ccccc2)n1	8.96% (active)
CCC(=O)Nc1cccc(-c2nnc(SCC(=O)c3ccccc3)n2C)c1	92.6% (inactive)
O=C(COc1cccc2ccccc12)N1CCN(c2ccccc2)CC1	89% (inactive)
O=C(O)CSc1cccc2cccnc12	102% (inactive)
CN=C1SC(CC(=O)Nc2ccccc2F)C(=O)N1C (configuration not stated)	98.9% (inactive)
COc1ccc2[nH]c(C)c(CN3CCC(C)CC3)c(=O)c2c1	90.8% (inactive)
O=C(OCN1C(=O)c2ccccc2C1=O)c1ccco1	93.3% (inactive)
